Data reported in PubChem BioAssay (Tox21).
A number with no mark means an inactive call. Active and inactive are the calls of the source. Calls come from the whole dose curve; as a rule, active = well fitted curve in the direction sought with a large enough effect in the repeat runs; inconclusive = weak or mixed curves; inactive = flat fitted curve, though single readings scatter.

Test: qHTS assay to test for compound auto fluorescence at 535 nm (green) in HepG2 cell free culture (AID 720686)
Conditions: Cell-free medium, green autofluorescence 485/535 nm; series mostly up to 91.3 µM; fluorescence, % of fluorescein control: at the top concentration
From the text: U.S. Tox21 Program National Center for Advancing Translational Sciences [NCATS] NIH Chemical Genomics Center [NCGC] U.S. Environmental Protection Agency [EPA] National Institutes of Environmental Health Sciences [NIEHS] National Toxicology Program [NTP] U.S. Food and Drug Administration [FDA] Tox21 Assay Overview: Compound auto fluorescence often interferes with screening of the compound library against various biological targets and signaling pathways. Some of these compounds may have fluorophoric properties. Such properties may interfere with the assay outputs resulting in false positives and/or negatives. To decrease such complications and ensure the compound activities are relevant in terms of biological response, the Tox21 10K compound library was screened for auto fluorescence. From the fluorophores used as reporter signals in our screening assays, the auto fluorescence equivalencies of compounds against three fluorophores have been evaluated: Triamterene, Fluorescein and Rose Bengal sodium for blue, green and red fluorescence, respectively. The fluorescence intensities were measured using Excitation/Emission wavelengths at 405/460nm, 485/535nm and 540/590nm for blue, green and red labels, respectively. This assay includes the green fluorescence data.
Tox21 Assay Protocol Summary: 5 uL of culture medium (MEM containing 10% FBS) per well was dispensed into black wall/clear bottom 1536-well plates using a Multidrop Combi Dispenser (ThermoFisher Scientific, Waltham, MA). After 23 nL compound or DMSO vehicle was transferred into assay plate by a pintool work station (Kalypsys, San Diego, CA), fluorescence intensities in the assay plates were measured by an Envision (PerkinElmer, Shelton, CT) plate reader using three labels for measuring blue, green and red fluorescence at […] 460, 535 and 590nm respectively.
% is set by controls: 0 for no effect and ±100 for the full control effect.

Compound	fluorescence, % of fluorescein control	outcome
Nc1ncnc(Nc2ccccc2)n1	-0.0245% [at 46 µM]	
CCCCN	-0.0225% [at 46 µM]	
CCCCC(CC)COCCO (stereo not given)	-0.0489%	
CC1=C(C(=O)O)N2C(=O)[C@@H](NC(=O)[C@H](N)c3ccc(O)cc3)[C@H]2SC1	0.179% [at 18.6 µM]	
O=C(O)c1cc(Cl)cc([N+](=O)[O-])c1Cl	0.0259%	
BrCc1cccc(Oc2ccccc2)c1	-0.0396%	
COc1cc(C(=S)N2CCOCC2)cc(OC)c1OC	0.0289% [at 46 µM]	
O=S(=O)(O)CCN1CCN(CCO)CC1	-0.0694%	
CC(=O)Nc1ccc(S(=O)(=O)Nc2ccc([N+](=O)[O-])cc2)cc1	0.0048% [at 46 µM]	
CCc1ccc(C=O)cc1	0.0747%	
CC(C)NCC(O)COc1ccc(COCCOC(C)C)cc1 (stereo not given)		inactive
CC(C)(C)c1n[nH]c(=S)n(N)c1=O	0.0566%	
C=C(C)C(=O)OCC(C)(C)COC(=O)C(=C)C	0.145%	
COC(=O)CCCCCCCC(=O)OC	0.0098%	
CC(C)(C)c1cc(CCC(=O)NN)cc(C(C)(C)C)c1O	-0.0373%	
COc1ccc(S(=O)(=O)N2c3ccc(Cl)cc3[C@@](O)(c3ccccc3Cl)[C@H]2C(=O)N2CCC[C@@H]2C(N)=O)cc1OC	0.0448% [at 46 µM]	
CC(=O)NCCCCCC(=O)O	-0.0565% [at 46 µM]	
CCCCCOC(=O)CCC	-0.0047%	
Brc1ccc(-c2ccccc2)cc1	0.0356%	
FC(F)(F)c1ccccc1-n1ccnc1	0.004% [at 46 µM]	

Compound	fluorescence, % of fluorescein control	outcome
CC(=C(CCOC(=O)C(C)C)SSC(CCOC(=O)C(C)C)=C(C)N(C=O)Cc1cnc(C)nc1N)N(C=O)Cc1cnc(C)nc1N	0.038% [at 46 µM]	
C#CC(C)N(C)C(=O)Nc1ccc(Cl)cc1 (stereo not given)	0.0721%	
Cc1cccc(C)c1OCC(C)N (stereo not given)	0.0363% [at 46 µM]	
COc1ccc(OC)c(Cl)c1	0.0248%	
Nc1nnc(-c2cccc(Cl)c2Cl)c(N)n1	0.0922% [at 46 µM]	
O=C(CCNNC(=O)c1ccncc1)NCc1ccccc1	-0.0595% [at 46 µM]	
CC1COc2ccccc2N1 (stereo not given)	0.0933%	
CCOc1cc(NC(C)=O)ccc1C(=O)OC	-0.011% [at 46 µM]	
On1nnc2ccccc21	0.0648%	
NNc1nnc(NN)c2ccccc12	0.0353% [at 46 µM]	
CCC(CC)CO	-0.0346%	
CC(C)CCCC(C)(C)O	-0.062%	
Nc1ccc(S(=O)(=O)Nc2ccc(Cl)nn2)cc1		inactive
CCCC/C=C\CCCCCCCCCC=O	0.0464%	
Cc1ccccc1OCC(O)CO (stereo not given)	0.0165% [at 46 µM]	
CNC(=O)[C@H]1O[C@@H](n2cnc3c(NCc4cc(Cl)ccc4OCc4cc(C)no4)ncnc32)[C@H](O)[C@@H]1N	0.0221%	
ClCCCl	0.0017%	
CCOC(=O)CC(=O)c1ccccc1	0.0735%	
NS(=O)(=O)c1ccc(NC(=O)CCC(=O)O)cc1	0.0065% [at 46 µM]	
O=C(O)c1ccc(Cl)cc1Cl	-0.0251% [at 95.7 µM]	
